# Reference: the OligoGym collection
# Target: SFTA2
# Experiment: pooled miR-30 sensor sort-seq; sequence = guide strand
# Settings: shRNA
row,Sequence,sensor-assay potency score (higher = more potent)
1,TTGAGATCTTGCATGGTGGAGG,-0.323
2,TCAAGCAATTCCAGGAAGCTGG,-0.742
3,TTCCATGTGAGCTGCCAAGGAG,-0.915
4,TGTCAGAAAAGACTCCTTCAGC,-0.402
5,TTCAGTTGCAAAGTCATACCCG,0.378

# Target: SGK1
# Experiment: as above
# Settings: shRNA
row,Sequence,sensor-assay potency score (higher = more potent)
1,TAAGTCTCTATAAACGATGTTC,-0.772
2,TTGTCGTACATTTCAGCTGTGT,-0.298
3,TTTGCTGAGAAGGACTTGGTGG,0.0605
4,TTCTTCAACAGAACATTCCGCT,0.565
5,TTTGACTGCATAGAACACTTCT,0.33
6,TTGCTAGAAGAACCTTTCCAAA,-1.79
7,TTTTAAGTCTCTATAAACGATG,-1.25
8,TTATTAATGAGATCATCCCAGT,-0.742
9,TACAATTTGTCAGCAGTCTGGA,0.173
10,TACATTTCAGCTGTGTTTCGGC,0.293
11,TTTAGCATGAGGATTGGACGAC,-0.303
12,TTCTGTAAAACTTTGACTGCAT,0.858

# Target: SGTA
# Experiment: as above
# Settings: shRNA
row,Sequence,sensor-assay potency score (higher = more potent)
1,AAGGTCACTGTCTTCTACCGTC,0.33
2,TCATCTGCTCGTTTCCTTCGGT,0.113
3,TTGTATGTCTCGTTGTCGGGGT,0.213
4,TATCAACTCTGGGTTCTGCTGC,0.409
5,TATCTTGAGGTTGGACTTGTAT,-0.792
6,TTGAGCTCGATGGCTTTTCCGT,-0.866
7,TTGGACTTGTATGTCTCGTTGT,0.614
8,TTTTCCACTTTCATCTGCTCGT,-0.241
9,TTCCACTTTCATCTGCTCGTTT,0.488
10,TTCTGCTGCTGCATCTGCTGGG,0.386
11,TGAGCTGCTCTATCAACTCTGG,-0.693
12,TAGGCCTTGCTGTAGGCCGGGT,-1.17

# Target: SH3YL1
# Experiment: as above
# Settings: shRNA
row,Sequence,sensor-assay potency score (higher = more potent)
1,TTGTCCTTCATTTTCATACTTT,-0.366
2,TTAACTAGTAAATCCTGTCAGT,-0.0626
3,TTTAGCAGAAGACTTCCTCTGC,0.193
4,TTTCATAAAGATCTTCGGCTTG,-0.146
5,ATAACTGTGATTCTGTCTCCAG,-0.286
6,TTATATTCATTTCTGTTGCTTT,-0.121
7,TTTTCTTGCATTGATTCGTTGT,0.574
8,TTGGAGGTAATTCTTTAGCAGA,-1.34
9,TTGCATTGATTCGTTGTCCTTC,0.55
10,TTGCTTAACTAGTAAATCCTGT,0.218
11,TTGAGAGCCAGAGTTCAGCTGG,0.176
